Assay results reported in PMC7862700, “An all-to-all approach to the identification of sequence-specific readers for epigenetic DNA modifications on cytosine”.

How the values were obtained:
Assay in all cases: DAPPL (digital affinity profiling via proximity ligation, sequencing); 10 mM Tris-HCl pH 7.5, 50 mM NaCl, 1 mM DTT, 4% glycerol, room temperature, 30 min; GST-TFs on glutathione beads, 16-mer random dsDNA library, 0.1% formaldehyde crosslink after washing; high values mean tight binding
FLI1 = target: T1, FLI1 (Homo sapiens, UniProt Q01543 1-452); details: protein: recombinant; tags: N-terminal GST; dsDNA, one strand shown
T1 sequence: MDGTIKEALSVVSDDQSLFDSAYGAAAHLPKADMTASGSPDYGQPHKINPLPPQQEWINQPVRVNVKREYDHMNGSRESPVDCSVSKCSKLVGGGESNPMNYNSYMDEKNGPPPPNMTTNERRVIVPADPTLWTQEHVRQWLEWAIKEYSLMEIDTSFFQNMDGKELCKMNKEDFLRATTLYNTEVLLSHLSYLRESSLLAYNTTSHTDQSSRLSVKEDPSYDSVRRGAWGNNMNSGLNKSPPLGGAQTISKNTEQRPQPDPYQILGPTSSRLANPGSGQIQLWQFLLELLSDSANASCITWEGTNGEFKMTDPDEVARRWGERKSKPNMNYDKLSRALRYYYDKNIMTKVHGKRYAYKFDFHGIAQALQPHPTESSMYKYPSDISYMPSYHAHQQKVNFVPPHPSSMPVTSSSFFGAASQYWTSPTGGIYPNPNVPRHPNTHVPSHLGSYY
Summary of the method: (§1)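 Pools of DNA-barcoded human transcription factors, expressed in yeast as GST fusions on glutathione beads and combined with a tag-only sample, were incubated with 200 nmole of a 16-mer random double-stranded DNA library. Incubation took 30 min at room temperature in Tris/NaCl/DTT/glycerol buffer and was followed by washing, 0.1% formaldehyde crosslinking, proximity ligation (BsaI/T4 ligase, 1 h, 37 °C), PCR amplification and sequencing on an Illumina NextSeq500. Binding signal is the ratio of a hexamer's read frequency for a factor to its frequency for the tag-only sample.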

ELK1 = target: T2, ELK1 (Homo sapiens, UniProt P19419 1-428); details: protein: recombinant; tags: N-terminal GST; dsDNA, one strand shown
T2 sequence: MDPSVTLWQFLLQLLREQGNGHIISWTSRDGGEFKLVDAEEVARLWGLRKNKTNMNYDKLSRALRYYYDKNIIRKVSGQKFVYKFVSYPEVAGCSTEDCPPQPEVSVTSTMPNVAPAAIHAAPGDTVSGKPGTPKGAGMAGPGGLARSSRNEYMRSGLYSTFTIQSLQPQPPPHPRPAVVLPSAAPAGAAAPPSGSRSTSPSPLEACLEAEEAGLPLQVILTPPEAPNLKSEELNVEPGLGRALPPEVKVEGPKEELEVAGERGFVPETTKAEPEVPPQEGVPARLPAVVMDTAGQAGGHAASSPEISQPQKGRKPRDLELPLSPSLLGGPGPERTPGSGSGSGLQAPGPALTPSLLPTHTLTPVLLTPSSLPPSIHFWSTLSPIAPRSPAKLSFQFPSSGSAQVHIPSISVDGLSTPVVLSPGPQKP
Summary of the method: as §1

GABPA = target: T3, GABPA (Homo sapiens, UniProt Q06546 1-454); details: protein: recombinant; tags: N-terminal GST; dsDNA, one strand shown
T3 sequence: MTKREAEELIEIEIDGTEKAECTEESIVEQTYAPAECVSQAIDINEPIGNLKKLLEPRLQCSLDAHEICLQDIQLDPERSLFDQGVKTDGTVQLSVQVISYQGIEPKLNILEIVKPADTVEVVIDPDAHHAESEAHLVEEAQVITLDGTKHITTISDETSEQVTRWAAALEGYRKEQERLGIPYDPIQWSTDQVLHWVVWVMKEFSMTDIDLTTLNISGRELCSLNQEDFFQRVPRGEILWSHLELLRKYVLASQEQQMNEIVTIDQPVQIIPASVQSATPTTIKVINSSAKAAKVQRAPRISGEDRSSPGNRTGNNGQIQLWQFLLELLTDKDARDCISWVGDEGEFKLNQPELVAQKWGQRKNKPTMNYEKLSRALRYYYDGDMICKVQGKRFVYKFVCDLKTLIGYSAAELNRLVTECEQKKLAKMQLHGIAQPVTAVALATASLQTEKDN
Summary of the method: as §1

ERG = target: T4, ERG (Homo sapiens, UniProt P11308 1-479); details: protein: recombinant; tags: N-terminal GST; dsDNA, one strand shown
T4 sequence: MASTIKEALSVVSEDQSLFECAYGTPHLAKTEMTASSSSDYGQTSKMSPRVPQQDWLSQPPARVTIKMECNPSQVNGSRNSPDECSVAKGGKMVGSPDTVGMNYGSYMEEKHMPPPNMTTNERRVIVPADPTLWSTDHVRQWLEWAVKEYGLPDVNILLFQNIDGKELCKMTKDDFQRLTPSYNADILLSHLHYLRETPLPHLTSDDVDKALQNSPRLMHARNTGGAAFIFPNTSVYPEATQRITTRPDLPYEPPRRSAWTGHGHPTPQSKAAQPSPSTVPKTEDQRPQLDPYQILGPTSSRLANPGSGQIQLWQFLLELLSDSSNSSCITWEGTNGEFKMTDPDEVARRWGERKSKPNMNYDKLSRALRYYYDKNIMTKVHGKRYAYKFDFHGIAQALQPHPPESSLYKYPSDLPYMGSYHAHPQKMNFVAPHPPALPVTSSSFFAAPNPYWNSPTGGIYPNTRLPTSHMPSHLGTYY
Summary of the method: as §1

ELF1 = ELF1 (Homo sapiens, UniProt P32519 1-619); details: protein: recombinant; tags: N-terminal GST; dsDNA, one strand shown
Summary of the method: as §1

EHF = target: T5, EHF (Homo sapiens, UniProt Q9NZC4 1-300); details: protein: recombinant; tags: N-terminal GST; dsDNA, one strand shown
T5 sequence: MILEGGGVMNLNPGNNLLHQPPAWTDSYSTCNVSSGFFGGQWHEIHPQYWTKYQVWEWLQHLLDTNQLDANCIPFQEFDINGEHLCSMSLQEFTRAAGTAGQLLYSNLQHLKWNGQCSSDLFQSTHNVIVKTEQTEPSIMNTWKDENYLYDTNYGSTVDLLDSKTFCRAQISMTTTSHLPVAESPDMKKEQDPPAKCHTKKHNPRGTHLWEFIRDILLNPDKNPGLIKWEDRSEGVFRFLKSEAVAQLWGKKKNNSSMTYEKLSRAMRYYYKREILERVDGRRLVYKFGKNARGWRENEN
Summary of the method: as §1

SPI1 = SPI1 (Homo sapiens, UniProt P17947 1-270); details: protein: recombinant; tags: N-terminal GST; dsDNA, one strand shown
Summary of the method: as §1

SPIB = SPIB (Homo sapiens, UniProt Q01892 1-262); details: protein: recombinant; tags: N-terminal GST; dsDNA, one strand shown
Summary of the method: as §1

ELK3 = target: T6, ELK3 (Homo sapiens, UniProt P41970 1-407); details: protein: recombinant; tags: N-terminal GST; dsDNA, one strand shown
T6 sequence: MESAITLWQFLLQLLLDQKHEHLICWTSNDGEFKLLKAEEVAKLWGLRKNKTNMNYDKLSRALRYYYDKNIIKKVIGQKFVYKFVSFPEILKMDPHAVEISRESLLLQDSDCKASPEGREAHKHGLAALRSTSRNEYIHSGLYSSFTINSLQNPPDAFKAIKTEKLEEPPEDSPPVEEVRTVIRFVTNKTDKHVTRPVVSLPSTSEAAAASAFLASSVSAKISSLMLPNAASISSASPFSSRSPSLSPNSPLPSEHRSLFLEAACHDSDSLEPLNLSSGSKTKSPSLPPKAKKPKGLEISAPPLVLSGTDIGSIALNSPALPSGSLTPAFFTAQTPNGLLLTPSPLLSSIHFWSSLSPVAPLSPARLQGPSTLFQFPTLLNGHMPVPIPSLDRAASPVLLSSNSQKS
Summary of the method: as §1

FEV = target: T7, FEV (Homo sapiens, UniProt Q99581 1-238); details: protein: recombinant; tags: N-terminal GST; dsDNA, one strand shown
T7 sequence: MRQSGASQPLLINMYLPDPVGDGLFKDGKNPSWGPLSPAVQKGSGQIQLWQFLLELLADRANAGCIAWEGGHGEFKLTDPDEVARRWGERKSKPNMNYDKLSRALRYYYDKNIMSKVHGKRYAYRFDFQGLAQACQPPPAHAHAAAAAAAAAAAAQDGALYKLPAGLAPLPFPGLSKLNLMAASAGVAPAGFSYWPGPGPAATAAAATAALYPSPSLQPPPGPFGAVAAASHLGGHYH
Summary of the method: as §1

ETV5 = ETV5 (Homo sapiens, UniProt P41161 1-510); details: protein: recombinant; tags: N-terminal GST; dsDNA, one strand shown
Summary of the method: as §1

HSF1 = HSF1 (Homo sapiens, UniProt Q00613 1-529); details: protein: recombinant; tags: N-terminal GST; chain copies: 3; dsDNA, one strand shown
Summary of the method: as §1

SPIC = target: T8, SPIC (Homo sapiens, UniProt Q8N5J4 1-248); details: protein: recombinant; tags: N-terminal GST; dsDNA, one strand shown
T8 sequence: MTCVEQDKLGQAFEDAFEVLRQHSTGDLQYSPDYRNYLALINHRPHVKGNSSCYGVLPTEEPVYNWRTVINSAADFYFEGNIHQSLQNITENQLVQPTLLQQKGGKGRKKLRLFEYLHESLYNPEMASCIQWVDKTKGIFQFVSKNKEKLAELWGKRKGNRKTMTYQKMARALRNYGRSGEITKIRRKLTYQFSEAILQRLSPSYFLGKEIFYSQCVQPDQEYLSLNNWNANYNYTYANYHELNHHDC
Summary of the method: as §1

ELF4 = ELF4 (Homo sapiens, UniProt Q99607 1-663); details: protein: recombinant; tags: N-terminal GST; dsDNA, one strand shown
Summary of the method: as §1

ELK4 = target: T9, ELK4 (Homo sapiens, UniProt P28324-2 1-405); details: protein: recombinant; tags: N-terminal GST; dsDNA, one strand shown
T9 sequence: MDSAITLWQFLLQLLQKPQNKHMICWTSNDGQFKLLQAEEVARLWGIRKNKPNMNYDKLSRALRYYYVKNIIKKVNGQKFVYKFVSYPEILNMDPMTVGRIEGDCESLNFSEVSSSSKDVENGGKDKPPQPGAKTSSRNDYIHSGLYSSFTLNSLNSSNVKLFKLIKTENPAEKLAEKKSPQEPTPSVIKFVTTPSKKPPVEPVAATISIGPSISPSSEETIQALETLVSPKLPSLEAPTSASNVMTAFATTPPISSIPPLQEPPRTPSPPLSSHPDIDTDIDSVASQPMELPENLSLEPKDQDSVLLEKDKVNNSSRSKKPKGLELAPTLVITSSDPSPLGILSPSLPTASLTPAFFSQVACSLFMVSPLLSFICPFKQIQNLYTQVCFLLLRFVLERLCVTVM
Summary of the method: as §1

ETV2 = target: T10, ETV2 (Homo sapiens, UniProt O00321 1-342); details: protein: recombinant; tags: N-terminal GST; dsDNA, one strand shown
T10 sequence: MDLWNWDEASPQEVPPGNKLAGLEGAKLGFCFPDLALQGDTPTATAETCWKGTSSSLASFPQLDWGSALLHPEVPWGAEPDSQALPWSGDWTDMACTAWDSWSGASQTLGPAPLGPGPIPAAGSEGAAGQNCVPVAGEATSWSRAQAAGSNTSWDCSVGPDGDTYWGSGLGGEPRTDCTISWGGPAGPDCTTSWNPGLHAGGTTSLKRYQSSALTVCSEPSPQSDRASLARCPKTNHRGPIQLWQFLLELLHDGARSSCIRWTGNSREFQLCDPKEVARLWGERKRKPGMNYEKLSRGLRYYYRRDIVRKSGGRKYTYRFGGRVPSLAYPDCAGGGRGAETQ
Summary of the method: as §1

ELF3 = target: T11, ELF3 (Homo sapiens, UniProt P78545 1-371); details: protein: recombinant; tags: N-terminal GST; dsDNA, one strand shown
T11 sequence: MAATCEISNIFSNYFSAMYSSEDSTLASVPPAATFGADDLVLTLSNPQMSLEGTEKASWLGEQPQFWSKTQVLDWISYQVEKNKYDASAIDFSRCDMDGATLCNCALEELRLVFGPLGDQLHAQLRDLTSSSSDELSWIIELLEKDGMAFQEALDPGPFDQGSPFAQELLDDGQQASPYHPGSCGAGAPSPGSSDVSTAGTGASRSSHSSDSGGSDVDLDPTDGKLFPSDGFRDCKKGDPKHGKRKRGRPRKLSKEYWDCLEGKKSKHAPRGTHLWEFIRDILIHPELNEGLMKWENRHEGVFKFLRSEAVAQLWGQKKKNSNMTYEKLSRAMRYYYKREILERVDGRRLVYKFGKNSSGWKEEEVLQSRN
Summary of the method: as §1

CRX = CRX (Homo sapiens, UniProt O43186 1-299); details: protein: recombinant; tags: N-terminal GST; dsDNA, one strand shown
Summary of the method: as §1

ETV1 = ETV1 (Homo sapiens, UniProt P50549 1-477); details: protein: recombinant; tags: N-terminal GST; dsDNA, one strand shown
Summary of the method: as §1

Chain of ETV5 (P41161 whole entry): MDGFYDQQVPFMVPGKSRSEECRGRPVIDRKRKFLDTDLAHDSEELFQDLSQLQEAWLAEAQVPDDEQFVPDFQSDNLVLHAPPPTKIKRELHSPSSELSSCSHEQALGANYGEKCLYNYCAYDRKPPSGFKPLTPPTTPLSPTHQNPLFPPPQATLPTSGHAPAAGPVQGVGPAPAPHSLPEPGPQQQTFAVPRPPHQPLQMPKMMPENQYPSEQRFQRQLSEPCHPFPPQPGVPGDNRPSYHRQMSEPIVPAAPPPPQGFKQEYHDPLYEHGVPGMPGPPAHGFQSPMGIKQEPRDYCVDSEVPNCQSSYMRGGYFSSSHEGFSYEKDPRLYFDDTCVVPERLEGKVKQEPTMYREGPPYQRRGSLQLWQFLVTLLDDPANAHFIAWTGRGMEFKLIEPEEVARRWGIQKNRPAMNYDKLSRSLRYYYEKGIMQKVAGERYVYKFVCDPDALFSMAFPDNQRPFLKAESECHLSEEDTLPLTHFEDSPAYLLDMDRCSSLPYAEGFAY
Chain of ETV1 (P50549 whole entry): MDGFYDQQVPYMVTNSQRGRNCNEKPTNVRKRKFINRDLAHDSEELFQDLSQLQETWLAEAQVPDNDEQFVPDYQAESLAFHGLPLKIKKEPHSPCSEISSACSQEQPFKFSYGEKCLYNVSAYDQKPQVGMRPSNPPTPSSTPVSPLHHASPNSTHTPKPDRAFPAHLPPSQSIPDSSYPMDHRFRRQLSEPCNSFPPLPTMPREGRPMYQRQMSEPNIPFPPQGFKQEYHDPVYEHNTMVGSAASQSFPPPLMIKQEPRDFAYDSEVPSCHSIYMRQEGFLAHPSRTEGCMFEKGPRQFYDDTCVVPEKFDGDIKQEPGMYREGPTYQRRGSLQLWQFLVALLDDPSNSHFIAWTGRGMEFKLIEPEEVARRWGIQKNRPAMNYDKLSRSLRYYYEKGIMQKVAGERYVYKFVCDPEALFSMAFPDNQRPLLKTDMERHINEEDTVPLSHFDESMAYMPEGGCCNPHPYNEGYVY
Chain of SPIB (Q01892 whole entry): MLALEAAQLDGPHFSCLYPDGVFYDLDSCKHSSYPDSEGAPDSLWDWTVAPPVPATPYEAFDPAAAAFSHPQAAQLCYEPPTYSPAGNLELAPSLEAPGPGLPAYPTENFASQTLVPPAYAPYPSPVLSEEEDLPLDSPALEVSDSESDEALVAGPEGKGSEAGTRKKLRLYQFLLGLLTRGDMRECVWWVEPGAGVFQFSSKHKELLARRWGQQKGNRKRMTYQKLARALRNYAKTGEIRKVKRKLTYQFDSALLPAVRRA
Chain of ELF4 (Q99607 whole entry): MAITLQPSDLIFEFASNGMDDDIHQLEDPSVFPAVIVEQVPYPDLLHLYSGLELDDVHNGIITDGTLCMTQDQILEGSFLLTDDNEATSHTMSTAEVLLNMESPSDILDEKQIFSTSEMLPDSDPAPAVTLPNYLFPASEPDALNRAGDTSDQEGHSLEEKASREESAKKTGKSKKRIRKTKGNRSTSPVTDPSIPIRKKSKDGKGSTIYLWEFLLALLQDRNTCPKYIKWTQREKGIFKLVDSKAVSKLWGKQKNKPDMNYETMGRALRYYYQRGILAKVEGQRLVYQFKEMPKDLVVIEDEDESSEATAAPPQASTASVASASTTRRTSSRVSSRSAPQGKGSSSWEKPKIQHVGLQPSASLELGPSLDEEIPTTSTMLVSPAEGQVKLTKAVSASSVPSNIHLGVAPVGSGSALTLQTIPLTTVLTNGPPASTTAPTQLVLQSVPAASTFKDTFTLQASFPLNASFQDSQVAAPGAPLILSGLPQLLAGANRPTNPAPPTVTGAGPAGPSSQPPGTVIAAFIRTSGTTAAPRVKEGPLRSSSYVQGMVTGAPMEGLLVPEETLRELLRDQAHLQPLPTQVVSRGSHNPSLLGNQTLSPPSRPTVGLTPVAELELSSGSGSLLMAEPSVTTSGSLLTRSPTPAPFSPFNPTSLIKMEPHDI
Chain of CRX (O43186 whole entry): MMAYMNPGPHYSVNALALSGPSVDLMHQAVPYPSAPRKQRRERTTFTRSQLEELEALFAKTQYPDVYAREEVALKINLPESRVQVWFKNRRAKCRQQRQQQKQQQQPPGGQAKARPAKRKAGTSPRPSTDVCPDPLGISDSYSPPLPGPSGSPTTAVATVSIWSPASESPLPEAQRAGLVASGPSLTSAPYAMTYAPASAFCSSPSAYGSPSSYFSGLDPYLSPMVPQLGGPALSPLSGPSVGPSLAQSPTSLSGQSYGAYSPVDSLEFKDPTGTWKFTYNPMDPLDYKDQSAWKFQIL
Chain of ELF1 (P32519 whole entry): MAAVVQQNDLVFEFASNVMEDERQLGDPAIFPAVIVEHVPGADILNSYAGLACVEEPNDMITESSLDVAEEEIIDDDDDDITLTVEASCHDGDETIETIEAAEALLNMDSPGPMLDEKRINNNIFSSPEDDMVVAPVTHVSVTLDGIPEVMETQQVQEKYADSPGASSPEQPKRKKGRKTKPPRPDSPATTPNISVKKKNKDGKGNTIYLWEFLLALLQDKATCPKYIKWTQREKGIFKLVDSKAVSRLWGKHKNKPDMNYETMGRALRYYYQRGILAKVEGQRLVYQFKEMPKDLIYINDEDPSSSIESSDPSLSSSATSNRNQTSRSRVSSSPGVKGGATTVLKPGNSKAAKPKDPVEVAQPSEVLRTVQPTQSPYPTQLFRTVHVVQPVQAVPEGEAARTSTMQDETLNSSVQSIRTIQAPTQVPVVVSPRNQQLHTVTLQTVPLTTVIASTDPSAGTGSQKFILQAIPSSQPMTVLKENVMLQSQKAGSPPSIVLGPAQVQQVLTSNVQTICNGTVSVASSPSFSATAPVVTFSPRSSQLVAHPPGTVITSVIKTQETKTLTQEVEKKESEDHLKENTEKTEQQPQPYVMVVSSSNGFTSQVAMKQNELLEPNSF
Chain of HSF1 (Q00613 whole entry): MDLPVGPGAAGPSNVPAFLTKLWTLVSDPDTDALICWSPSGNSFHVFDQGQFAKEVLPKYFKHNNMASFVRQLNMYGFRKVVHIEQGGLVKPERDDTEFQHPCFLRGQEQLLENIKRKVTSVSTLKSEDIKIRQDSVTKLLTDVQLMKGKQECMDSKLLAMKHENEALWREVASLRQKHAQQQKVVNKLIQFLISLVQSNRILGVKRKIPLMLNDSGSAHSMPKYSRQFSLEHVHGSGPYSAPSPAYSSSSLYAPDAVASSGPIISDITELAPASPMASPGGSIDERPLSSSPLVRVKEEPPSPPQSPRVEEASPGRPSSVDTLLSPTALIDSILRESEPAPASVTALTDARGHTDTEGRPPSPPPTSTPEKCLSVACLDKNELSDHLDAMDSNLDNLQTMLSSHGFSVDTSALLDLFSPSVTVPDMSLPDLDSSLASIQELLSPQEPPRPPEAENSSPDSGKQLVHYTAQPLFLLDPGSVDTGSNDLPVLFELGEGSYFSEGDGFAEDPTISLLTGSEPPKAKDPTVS

Sequence: CATACT
- binding signal (FLI1): 1.34 fold enrichment (6-mer frequency, TF over GST control)
- binding signal (ELK1): 1.29 fold enrichment (6-mer frequency, TF over GST control)
- binding signal (GABPA): 1.36 fold enrichment (6-mer frequency, TF over GST control)
- binding signal (ERG): 1.27 fold enrichment (6-mer frequency, TF over GST control)
- binding signal (ELF1): 1.34 fold enrichment (6-mer frequency, TF over GST control)
- binding signal (EHF): 1.31 fold enrichment (6-mer frequency, TF over GST control)
- binding signal (SPI1): 1.33 fold enrichment (6-mer frequency, TF over GST control)
- binding signal (SPIB): 1.29 fold enrichment (6-mer frequency, TF over GST control)
- binding signal (ELK3): 1.29 fold enrichment (6-mer frequency, TF over GST control)
- binding signal (FEV): 1.27 fold enrichment (6-mer frequency, TF over GST control)
- binding signal (ETV5): 1.2 fold enrichment (6-mer frequency, TF over GST control)
- binding signal (HSF1): 1.2 fold enrichment (6-mer frequency, TF over GST control)
- binding signal (SPIC): 1.23 fold enrichment (6-mer frequency, TF over GST control)
- binding signal (ELF4): 1.35 fold enrichment (6-mer frequency, TF over GST control)
- binding signal (ELK4): 1.34 fold enrichment (6-mer frequency, TF over GST control)
- binding signal (ETV2): 1.47 fold enrichment (6-mer frequency, TF over GST control)
- binding signal (ELF3): 1.34 fold enrichment (6-mer frequency, TF over GST control)
- binding signal (CRX): 1.24 fold enrichment (6-mer frequency, TF over GST control)
- binding signal (ETV1): 1.33 fold enrichment (6-mer frequency, TF over GST control)
